Hit rate of the full screen: of about 3,600 compounds, about 900 (25%) were called active. How the calls were made is not given here. Not all results are given here. Results with a measured potency or affinity are listed apart.

For this assay, the target named is Protein Tat (Human immunodeficiency virus type 1 group M subtype B (isolate HXB2)) (UniProt P04608). The assay is described as follows: inhibitors of Tat binding to TAR RNA, dose response, counter-screen for Vif-APOBEC3G degradation inhibitor project, biochemical, fluorescence polarization, FAM-labeled TAR RNA (AID 1117361). To be noted: outcome: dose series up to 100 µM unless noted; series mostly up to 100 µM; inhibition: at the top concentration.
With `CCCCc1cc(C(=O)Cc2ccccn2)c(O)cc1O`, the “inhibition” value is 8.35% (inactive).
`CC(C)NC(=O)c1ccc(COCC(F)(F)C(F)F)cc1`: the call was inactive.
For the compound `CN(C)CCOCCSc1ccc(Cl)cc1`, the call was inactive.
`CC(C)(NO)/C(=N\O)c1ccccc1`: the “inhibition” value is 6.14% (inactive).
Turning to `Cc1cc(Nc2ccc(Br)cc2)n2nc(C)nc2n1`, the outcome was inactive.
For the compound `CCc1cc2c(N3CCCCC3)ncnc2s1`, the compound was classed as inactive.
`CCOc1ccc(Nc2nc(Cc3nnc(SCC(=O)NCC4CCCO4)n3C)cs2)cc1` (stereo not given): the compound was classed as inactive.
Regarding `CCOC(=O)c1c(C)[nH]c(C(=O)OCC(=O)N2c3ccccc3CC2C)c1C` (stereo not given), the “inhibition” value is 7.5% (inactive).
For the compound `S=C(Nc1cccc(Cl)c1)NC1CCCCC1`, the “inhibition” value is 3.41% (inactive).
Take `CC(=O)c1cccc(NC(=O)c2cnn3ccccc23)c1`: the “inhibition” value is 4.77% (inactive).
On to `CC(=O)Nc1ccc(NC(=O)CN(c2cccc(C(C)=O)c2)S(C)(=O)=O)cc1`, for which the call was inactive.
On to `Cn1nnc(NC(=O)c2cccc(F)c2)n1`, for which the “inhibition” value was 5.46% (inactive).
Regarding `CC(=O)N1CCc2cc(S(=O)(=O)NCCC(=O)Nc3cccc(C)c3C)ccc21`, the “inhibition” value is 10.9% (inactive).
Regarding `CC1CCc2[nH]c3ccc(C(=O)N(C)CC(=O)Nc4ccc(F)cc4)cc3c2C1` (stereo not given), the call was inactive.
`O=C(NNC(=O)c1ccccc1F)c1cccc(-n2cccc2)c1`: the result was inactive.
On the same count and under the same terms, the same measure for `CCN(CC)C(=O)NCc1c(C)cc(C)cc1C`: “inactive”; for `Cc1ccc(-n2[nH]c(=O)c3cccnc32)cc1`: “inactive”.
For the compound `O=C(Nc1ccc(Cl)c(-c2nc3ccccc3[nH]2)c1)c1cccnc1`, the “inhibition” value is 3.41% (inactive).
`CCCCCCN(C(=O)CCCCCN1C(=O)NC(c2ccc(C(C)(C)C)cc2)C(C(=O)OCc2ccccc2)=C1C)C(C(=O)NCCCC)c1ccc(OCC(=O)OC)c(C(=O)OC)c1` (stereo not given): the “inhibition” value is 0.82% (inactive).
Turning to `CCOC(CNC(=O)C(=O)Nc1cc2c3c(c1)CC(=O)N3CCC2)OCC`, the “inhibition” value is 0.33% (inactive).
In the case of `CCOC(=O)C1CCN(S(=O)(=O)c2cccc(-c3cn4cccc(C)c4n3)c2)CC1`, the “inhibition” value is 2.7% (inactive).
As to `C/C(=N\n1c(C)nc2ccccc2c1=O)c1ccc(C)o1`, the compound was classed as inactive.
In the case of `COc1ccc(C(=O)CSc2n[nH]c(N)n2)cc1`, the “inhibition” value is 0.68% (inactive).
Regarding `CCOC(=O)c1sc(-c2ccccc2)cc1NC(=O)CSc1nnnn1C`, the compound was classed as inactive.
Consider `Cc1cc(C(=O)N2CCN(C/C=C/c3ccccc3)CC2)cs1`, for which the “inhibition” value was 6.76% (inactive).
As for `CC1=C(C(=O)N2CCCCC2)C2(CCC(C)CC2)OC1=O` (stereo not given), the “inhibition” value was 2.03% (inactive).
On to `COc1ccc(NS(=O)(=O)c2cccc(Cl)c2Cl)cc1S(=O)(=O)N1CCCCC1`, for which the “inhibition” value was 4.77% (inactive).
The same measure, in the same setting: the same measure for `COc1ccc(OC)c(S(=O)(=O)Nc2cnc3ccccc3c2)c1`: 4.09% (inactive); for `COC(=O)CN1C(=O)C(O)=C(C(C)=O)C1c1ccc([N+](=O)[O-])cc1` (stereo not given): 2.73% (inactive).
For `CC1(c2ccccc2)NC(=O)N(CC(=O)Nc2cccc(C#N)c2)C1=O` (stereo not given), the “inhibition” value is 0.7% [at 50 µM] (inactive).
In the case of `CS(=O)(=O)N1CCC(C(=O)Nc2ccccc2)CC1`, the compound was called inactive.
In the case of `O=C(CCc1ccccc1)Nc1ccc2c(c1)OCCO2`, the compound was called inactive.
The same measure, in the same setting: the same measure for `COc1ccccc1N(CC(=O)NC(C)C)S(=O)(=O)c1cccs1`: “inactive”.
Regarding `O=C(CN1CCCCC1)Nc1nnc(-c2ccccc2)s1`, the “inhibition” value was 0.68% (inactive).
With `O=C(Nc1ccncc1)C1CCN(S(=O)(=O)c2c(Cl)cccc2Cl)CC1`, the “inhibition” value is 6.35% (inactive).
As to `O=C(Nc1cc(Cl)ccn1)C1CCN(S(=O)(=O)c2cccs2)CC1`, the “inhibition” value is 8.78% (inactive).
On to `CC(C)c1nnc(NC(=O)CCC(=O)NCc2ccco2)s1`, for which the “inhibition” value was 0.68% (inactive).
Still for that read-out and setting: the figure for `CC(=O)C1=C(N2CCCCC2)CCC1=O` is 4.73% (inactive).
Turning to `Cc1ccc(CNC(=O)CN(c2cccc([N+](=O)[O-])c2)S(C)(=O)=O)cc1`, the compound was called inactive.
With `CCCn1[nH]cc(SC)c(=O)c1=O`, the compound was classed as inactive.
With `O=c1c(N=Nc2ccc(O)cc2)c(-c2ccccc2)[nH]n1-c1ccc([N+](=O)[O-])cc1`, the “inhibition” value was 3.3% (inactive).
With `CC(SC1=NCCS1)C(=O)Nc1nnc(-c2ccc(Cl)cc2)s1` (stereo not given), the compound was called inactive.
`CCn1cc(S(=O)(=O)CC(=O)Nc2ccc(OC)cc2)c2ccccc21`: the “inhibition” value was 0.68% (inactive).
With `COc1cc(C(=O)Nc2ccc(S(=O)(=O)NC(C)C)cc2)cc(OC)c1OC`, the “inhibition” value is 6.82% (inactive).
In the case of `C#Cc1ccc([C@H]2C=C(C(=O)N3CCOCC3)O[C@@H](OCc3ccc(CO)cc3)C2)cc1`, the outcome was inactive.
As to `COc1ccccc1C(=O)Nc1cccc(-c2cn3ccsc3n2)c1`, the “inhibition” value was 4.05% (inactive).
For the compound `O=C(OCn1ncc(Br)c(Br)c1=O)c1ccc(F)cc1`, the “inhibition” value is 1.35% (inactive).
For the compound `C=CCc1ccc(OCCCCN2CC(C)OC(C)C2)c(OC)c1` (stereo not given), the “inhibition” value was 7.5% (inactive).
As to `O=C(NCCCN1CCOCC1)C1(c2ccccc2)CCCC1`, the compound was classed as inactive.
In the case of `Cc1ccc(C(=O)Oc2ccc(Cl)c3cccnc23)cc1[N+](=O)[O-]`, the “inhibition” value is 0.68% (inactive).
Regarding `Oc1c(CN2CCOCC2)cc(CN2CCOCC2)c(O)c1O`, the “inhibition” value is 1% (inactive).
Take `COc1ccc(C(=O)Oc2c(CN3CCOCC3)cc(Cl)c3cccnc23)cc1`: the call was inactive.
With `O=[N+]([O-])c1cc(CN2CCN(c3cccc(C(F)(F)F)c3)CC2)c2cccnc2c1O`, the “inhibition” value was 1.65% (inactive).
For `Cc1[nH]c2ccccc2c1C1=CC(=O)C=CC1=O`, the result was inactive.
With `CC[n+]1c(/C=C2/C=C(C)CC(C)(C)C2)sc2ccc(OC)cc21`, the “inhibition” value was 3.01% (inactive).
Turning to `Cc1nn(CC(=O)NC2CC2)c(C)c1S(=O)(=O)N(C)C`, the outcome was inactive.
`C/C(N)=C(/C#N)C(=O)CSc1nnc(Nc2c(C)cccc2C)s1`: the “inhibition” value is 15% (inactive).
Same read-out and setting: the figure for `CC(Oc1ccc(Cl)cc1)c1ccnn1S(C)(=O)=O` (stereo not given) is 2.73% (inactive).
The same measure, in the same setting: the same measure for `CC(=O)Nc1cc(NC(C)=O)cc(C(=O)N2CCCC3CCCCC32)c1` (stereo not given): 26.4% (inactive).
Consider `CCC(=O)Nc1ccc(S(=O)(=O)NC[C@H]2O[C@@H](n3cc(C)c(=O)[nH]c3=O)C[C@@H]2O)cc1`, for which the result was inactive.
As to `CCOC(=O)CSc1nnc(-c2ccccc2NC(=O)c2ccccc2)o1`, the “inhibition” value was 1.36% (inactive).
The same measure, in the same setting: the figure for `O=C(NCc1cn2ccccc2n1)c1ccc2c(c1)OCO2` is 0.68% (inactive); for `Cn1ncc2c(Nc3ccc4ccccc4c3)ncnc21` it is 1.36% (inactive).
As to `CCC(C)N1C(=O)S/C(=C/c2ccc(Sc3nc4ccccc4[nH]3)o2)C1=O` (stereo not given), the call was inactive.
Regarding `COc1cccc(-c2cc(C(=O)Nc3cnn(Cc4ccccc4C)c3)no2)c1`, the “inhibition” value is 7.43% (inactive).
Same read-out and setting: the figure for `Cc1ccc(S(=O)(=O)N2CCN(C(C(=O)Nc3ccc(F)cc3)c3ccccc3)CC2)cc1` (stereo not given) is 2.05% (inactive); for `CC(C)c1ccc(NC(=O)C(c2ccccc2)N2CCC3(CC2)OCCO3)cc1` (stereo not given) it is 0.68% (inactive).
With `Cc1[nH]c2ccccc2c1C(=O)Cn1c(=O)oc2ccccc21`, the “inhibition” value is 4.73% (inactive).
`O=C(CCC(=O)OCC(=O)c1ccc(F)cc1)NC1CCCCC1`: the “inhibition” value is 0.68% (inactive).
On the same count and under the same terms, the figure for `CCOC(=O)C1=C(CSc2nc(C)ccc2C#N)OC(N)=C(C#N)C1c1cccc(OC)c1OC` (stereo not given) is 3.41% (inactive).

Source of the values: PubChem BioAssay AID1117361 (Southern Research Institute, 2015).
